M1 antag – human M1 muscarinic receptor antagonists, primary screen, CHO-K1 cells, Fluo-8 calcium fluorescence, 1536-well; Muscarinic acetylcholine receptor M1 (Homo sapiens), P11229; CHO-K1 hM1, ACh EC80 antagonist; inhibition, % at 3 µM; actives 1.3% (n = 360,000); AID 588852, 2011;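 active = percent inhibition above its own plate's cutoff, namely the mean of that plate's compound wells plus 3 SD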;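 also: peak over basal fluorescence ratio during 140 s after agonist addition; 0% = ACh EC80 plus DMSO and 100% = DMSO alone without agonist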
Target sequence (P11229 whole entry, looked up): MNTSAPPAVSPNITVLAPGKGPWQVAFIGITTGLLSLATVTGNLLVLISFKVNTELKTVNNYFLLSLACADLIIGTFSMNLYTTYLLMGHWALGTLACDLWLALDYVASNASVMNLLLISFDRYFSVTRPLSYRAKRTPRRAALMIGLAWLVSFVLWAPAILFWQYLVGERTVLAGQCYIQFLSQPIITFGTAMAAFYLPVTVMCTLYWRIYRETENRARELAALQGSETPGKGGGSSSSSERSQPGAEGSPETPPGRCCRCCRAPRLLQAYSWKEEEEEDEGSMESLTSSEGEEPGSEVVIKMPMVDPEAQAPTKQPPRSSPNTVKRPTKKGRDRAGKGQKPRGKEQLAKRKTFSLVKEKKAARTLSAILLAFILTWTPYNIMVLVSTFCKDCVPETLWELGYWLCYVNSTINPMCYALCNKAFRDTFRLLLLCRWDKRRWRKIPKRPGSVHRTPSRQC
CHO-K1 Ca PAM – nonselective calcium activators in parental CHO-K1 cells, primary screen, counter-screen for M1 PAM project, cell-based, Fluo-8 calcium fluorescence, full deck, 1536-well | ATP EC20; 0% at ATP EC20, 100% at ATP max | activation, % at 3 µM | actives 0.02% (n = 360,000) | AID 602247, 2012;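 active = activation above the run cutoff, the mean activation of all test compounds plus 3 SD, cut at about 40% in these data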;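 also: peak over basal fluorescence ratio in a 140 s read after ATP addition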
CHO-K1 Ca ag – counter-screen for M1 agonists: effect in parental CHO-K1 cells. Fluo-8 calcium fluorescence; scaled to maximal ATP response, vehicle zero. activation, % at 3 µM. actives 0.48% (n = 360,000). AID 602248, 2012; in the data active = activation above about 15%;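 also: untransfected CHO-K1 host cells lacking M1 receptor as counterscreen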
CHRM1 agonist – human M1 muscarinic receptor agonists, primary screen, Fluo-8 calcium fluorescence, CHO-K1 cells, HTS; CHO-K1 hM1, agonist mode; 0% DMSO, 100% acetylcholine EC100; activation, % at 3 µM; actives 0.33% (n = 360,000); Muscarinic acetylcholine receptor M1 (Homo sapiens), P11229; AID 588814, 2011;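 active = activation above the run's mean compound activation plus 3 SD, cut at about 16% in these data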;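 also: peak over basal fluorescence ratio within a 140 s kinetic read after compound addition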
CHRM1 PAM – human M1 muscarinic receptor positive allosteric modulators, primary screen, CHO-K1 cells, Fluo-8 calcium fluorescence, 1536-well | CHO-K1 hM1, ACh EC20; 0% = ACh EC20, 100% = maximal ACh | activation, % at 3 µM | Muscarinic acetylcholine receptor M1 (Homo sapiens), P11229 | actives 0.088% (n = 360,000); in the data active = activation above about 19%, passing the limit was not always enough
CHO-K1 Ca antag – counter-screen for M1 antagonists: effect in parental CHO-K1 cells. ATP-induced calcium, Fluo-8 fluorescence. inhibition, % at 3 µM. actives 0.6% (n = 360,000);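 active = inhibition above a per-plate cutoff, the plate's mean sample inhibition plus 3 SD, cut at about 24% in these data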;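 also: 0% = DMSO plus EC80 ATP and 100% = DMSO alone without ATP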
* = called active by the depositor. An excerpt weighted towards active compounds, which were near 2.4% of everything screened.

`CN1/C(=C\C=C2/SC(=S)N(CC(=O)O)C2=O)C(C)(C)c2ccccc21` gave M1 antag 37.0*, CHO-K1 Ca PAM 13.2, CHO-K1 Ca ag 30.5*, CHRM1 agonist 130.5*, CHRM1 PAM -16.8 and CHO-K1 Ca antag 12.3.
O=C(COc1ccccc1Cl)c1ccc[nH]1 was read as M1 antag 29.1*, CHO-K1 Ca PAM 9.4, CHO-K1 Ca ag 1.9, CHRM1 agonist -11.2, CHRM1 PAM -5.1 and CHO-K1 Ca antag 7.7.
For Cc1cccnc1CNC(=O)C1(C)CCCN1CC(C)C (stereo unspecified) the results were M1 antag -10.1, CHO-K1 Ca PAM 8.1, CHO-K1 Ca ag 1.2, CHRM1 agonist -5.4, CHRM1 PAM 8.2 and CHO-K1 Ca antag -5.2.
COc1ccc2c(c1OC)C(=O)N1c3ccccc3C(=O)N(c3ccccc3)C21 (stereo unspecified) was read as M1 antag 32.3*, CHO-K1 Ca PAM 4.3, CHO-K1 Ca ag 7.3, CHRM1 agonist 0.7, CHRM1 PAM -5.2 and CHO-K1 Ca antag 23.5.
For Cc1ccc(S(=O)(=O)N2CCNC(=O)CC2)cc1 the results were M1 antag -5.2, CHO-K1 Ca PAM 7.3, CHO-K1 Ca ag 22.9*, CHRM1 agonist -4.6, CHRM1 PAM 10.2 and CHO-K1 Ca antag -3.7.
`O=C(O)c1cccc(S(=O)(=O)Nc2ccc(-c3ccccc3)cc2)c1` gave M1 antag -11.2, CHO-K1 Ca PAM 9.9, CHO-K1 Ca ag 0.7, CHRM1 agonist -5.4, CHRM1 PAM 2.0 and CHO-K1 Ca antag -8.4.
COc1ccc(CCNc2ncnc3sccc23)cc1OC was read as M1 antag 39.7*, CHO-K1 Ca PAM -4.5, CHO-K1 Ca ag 17.4*, CHRM1 agonist -0.1, CHRM1 PAM -13.9 and CHO-K1 Ca antag 33.5*.
Cc1ccc(Cl)cc1N1CCN(C(=O)c2noc(C(C)C)c2[N+](=O)[O-])CC1 was read as M1 antag -3.6, CHO-K1 Ca PAM 21.6, CHO-K1 Ca ag 0.2, CHRM1 agonist -1.9, CHRM1 PAM -3.0 and CHO-K1 Ca antag -11.9.
For Cc1cccc(C)c1NC(=O)COC(=O)c1cccc2c1C(=O)c1ccccc1C2=O the results were M1 antag 5.1, CHO-K1 Ca PAM 1.2, CHO-K1 Ca ag 1.4, CHRM1 agonist -5.0, CHRM1 PAM -1.3 and CHO-K1 Ca antag -5.6.
Cc1c(C)c2ccc(OCC(=O)N[C@@H](Cc3c[nH]c4ccccc34)C(=O)O)cc2oc1=O was read as M1 antag -6.9, CHO-K1 Ca PAM -16.4, CHO-K1 Ca ag -0.3, CHRM1 agonist -2.2, CHRM1 PAM 2.4 and CHO-K1 Ca antag 29.3*.
For O=C(NCCO)N1c2ccccc2Sc2ccccc21 the results were M1 antag -10.3, CHO-K1 Ca PAM 10.2, CHO-K1 Ca ag 0.9, CHRM1 agonist -5.0, CHRM1 PAM 8.1 and CHO-K1 Ca antag -2.0.
Screening O=C(CCCCN1CCCCC1)c1ccc2c(c1)Cc1ccccc1-2 returned M1 antag 19.4, CHO-K1 Ca PAM 9.3, CHO-K1 Ca ag 13.1, CHRM1 agonist -2.6, CHRM1 PAM -9.0 and CHO-K1 Ca antag 1.7.
Screening COc1ccc([C@H]2C(C#N)=C([S-])N[C@](C)(O)[C@@H]2[n+]2ccccc2)cc1 returned M1 antag 74.3*, CHO-K1 Ca PAM 6.3, CHO-K1 Ca ag 0.6, CHRM1 agonist -8.8, CHRM1 PAM -24.6 and CHO-K1 Ca antag 2.8.
`Cc1ccc(Cl)cc1N1CCN(C(=O)C2CCN(S(=O)(=O)c3c(C)nn(C)c3C)CC2)CC1` gave M1 antag 21.7*, CHO-K1 Ca PAM -1.5, CHO-K1 Ca ag 12.4, CHRM1 agonist 9.5, CHRM1 PAM -20.2 and CHO-K1 Ca antag 16.0.
`O=C(CCNC(=O)C1CCN(S(=O)(=O)c2ccc(F)cc2)CC1)NCc1ccccc1Cl` gave M1 antag -12.9, CHO-K1 Ca PAM -16.9, CHO-K1 Ca ag 0.8, CHRM1 agonist -2.1, CHRM1 PAM 7.6 and CHO-K1 Ca antag -8.0.
COCc1ccc(C(=O)NCC2(N3CCCCC3)CCCCC2)cc1 was read as M1 antag 1.8, CHO-K1 Ca PAM -17.8, CHO-K1 Ca ag 15.6*, CHRM1 agonist -8.7, CHRM1 PAM 1.0 and CHO-K1 Ca antag -1.9.
COc1cc(/C=C2\SC(=S)N(NS(=O)(=O)c3ccc(C)cc3)C2=O)ccc1O was read as M1 antag -3.8, CHO-K1 Ca PAM 8.9, CHO-K1 Ca ag 24.1*, CHRM1 agonist 12.7, CHRM1 PAM -3.2 and CHO-K1 Ca antag -5.0.
CC(=O)Nc1ccc(OCC(O)CN2C(C)CCCC2C)cc1 (stereo unspecified) was read as M1 antag 4.9, CHO-K1 Ca PAM -15.4, CHO-K1 Ca ag -0.1, CHRM1 agonist -7.0, CHRM1 PAM -4.1 and CHO-K1 Ca antag 32.0*.
For CCN(CC)S(=O)(=O)c1cc(NC(=O)c2cc([N+](=O)[O-])ccc2N2CCOCC2)ccc1C the results were M1 antag 0.6, CHO-K1 Ca PAM 20.2, CHO-K1 Ca ag 1.3, CHRM1 agonist -6.1, CHRM1 PAM -10.5 and CHO-K1 Ca antag -12.4.
Screening Cc1ccc(-n2nc3c(=O)n(CC(=O)NC4CCCCCC4)nc(C)c3c2C)cc1 returned M1 antag -13.5, CHO-K1 Ca PAM 6.4, CHO-K1 Ca ag -0.6, CHRM1 agonist -4.2, CHRM1 PAM 13.0 and CHO-K1 Ca antag -8.5.
`CCCN(CC(=O)Nc1ccccc1C)C(=O)c1ccc(N2CCCCCC2)c([N+](=O)[O-])c1` gave M1 antag 7.5, CHO-K1 Ca PAM -20.9, CHO-K1 Ca ag 2.0, CHRM1 agonist -2.0, CHRM1 PAM -5.9 and CHO-K1 Ca antag 20.5.
For CC1CC(C)CN(C(=O)COC(=O)c2cc(S(=O)(=O)N3CCOCC3)ccc2F)C1 (stereo unspecified) the results were M1 antag 56.7*, CHO-K1 Ca PAM -23.3, CHO-K1 Ca ag 0.2, CHRM1 agonist -2.0, CHRM1 PAM -17.5 and CHO-K1 Ca antag 6.6.
`Cc1ccc2nc(C)c(CN3CCN(c4ccc([N+](=O)[O-])cc4Cl)CC3)n2c1` gave M1 antag 36.9*, CHO-K1 Ca PAM -20.3, CHO-K1 Ca ag 9.8, CHRM1 agonist -5.7, CHRM1 PAM -19.6 and CHO-K1 Ca antag 23.4.
For O=C(Nc1ccccc1F)C1COc2ccccc2O1 (stereo unspecified) the results were M1 antag -17.2, CHO-K1 Ca PAM 5.1, CHO-K1 Ca ag -0.1, CHRM1 agonist -2.2, CHRM1 PAM 12.7 and CHO-K1 Ca antag 1.6.
Screening CCOC(=O)c1c(NC(C)=O)sc2c1CCC(C=O)=C2Sc1ccccc1 returned M1 antag -4.3, CHO-K1 Ca PAM 14.4, CHO-K1 Ca ag -0.2, CHRM1 agonist -5.4, CHRM1 PAM 0.8 and CHO-K1 Ca antag -8.3.
CCCCN(C(=O)CSCC(=O)Nc1ccc(OC)cc1)c1c(N)n(CC(C)C)c(=O)[nH]c1=O was read as M1 antag -5.6, CHO-K1 Ca PAM 19.1, CHO-K1 Ca ag 0.9, CHRM1 agonist -2.7, CHRM1 PAM 4.8 and CHO-K1 Ca antag -0.8.
`OCCCc1n[nH]c(=S)n1-c1ccccc1` gave M1 antag -8.1, CHO-K1 Ca PAM 26.9, CHO-K1 Ca ag 1.0, CHRM1 agonist -4.7, CHRM1 PAM 11.8 and CHO-K1 Ca antag -13.0.

Compound activity from PubChem BioAssay.
